Shown are actives, neighbours in structure and some others; about 3% of the full set was active somewhere.
DRD3 agonist: qHTS of D3 Dopamine Receptor Agonist: qHTS; D3R DiscoveRx beta-arrestin cells, luminescence, 90 min; max activation, %; actives 0.58% (n = 410,000); in the data active = max activation above about 30%
Target sequence (P35462 whole entry, looked up): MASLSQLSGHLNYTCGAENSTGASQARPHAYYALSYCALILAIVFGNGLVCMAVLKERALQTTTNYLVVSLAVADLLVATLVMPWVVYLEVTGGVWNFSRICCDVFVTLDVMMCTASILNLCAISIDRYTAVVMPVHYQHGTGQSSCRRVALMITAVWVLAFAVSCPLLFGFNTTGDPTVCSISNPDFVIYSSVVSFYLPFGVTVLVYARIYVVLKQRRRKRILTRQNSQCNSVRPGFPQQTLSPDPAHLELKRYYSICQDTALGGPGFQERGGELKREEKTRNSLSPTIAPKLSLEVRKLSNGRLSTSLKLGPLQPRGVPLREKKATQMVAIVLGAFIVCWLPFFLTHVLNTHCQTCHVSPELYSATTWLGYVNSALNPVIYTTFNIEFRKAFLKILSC
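Cells at 1500/well, incubated overnight, then treated with pinned compounds (dopamine as control) for 90 min at 37 degrees C. DiscoveRx reagent added for 30 - 60 minutes at room temperature; luminescence read.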
D3 antag: qHTS of D3 Dopamine Receptor Antagonist: qHTS. D3R cells, DiscoveRx beta-arrestin luminescence, antagonist mode; stronger effect = lower value. max response, negative = inhibition, %. D(3) dopamine receptor (Homo sapiens), P35462. AID 652054, 2013. actives 2.5% (n = 360,000); in the data active = max response below about -50%; inconclusive = no clear call, values can overlap the other calls
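Cells plated overnight at 1500 cells/well, then exposed to library compounds with dopamine controls for 90 minutes at 37 degrees C. DiscoveRx reagent added for 30–60 minutes at room temperature; luminescence read, quantitative HTS format.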
Glioma ERSR ind: qHTS for Inducers of the Endoplasmic Reticulum Stress Response (ERSR) in Human Glioma: qHTS. U87-MG GRP78 promoter luciferase reporter, 16 h. Potency, µM, most hits filed as activators. actives 0.02% (n = 420,000). AID 602332, 2012; also: series mostly up to about 76 µM; nearly all actives have a fitted effect of over 35% in size
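ERSR induction read as luciferase luminescence (Bright-Glo, 10 min at room temperature) in stably transfected human U87-MG glioma cells exposed to compounds for 16 h, using GRP78 as sensor.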
Nrf2 ARE act: qHTS of Nrf2 Activators. Potency, µM (highest dose often 46.1 µM), usual class: activators. actives 0.31% (n = 410,000). AREc32 ARE-luciferase reporter (MCF7-derived line), luminescence, 24 h; also: nearly all actives have a fitted effect of over 65% in size
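Luciferase luminescence (Steady-Glo, 30 min at room temperature) served as the read-out of ARE activation in AREc32 cells treated with compounds for 24 hr at 37 deg C.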
Each line names hits and unclear results; the compound was inactive in the other large screens; ! = a repeat was not active. Unless noted, calls follow the shape of the dose curve; as a rule, active = well fitted curve in the direction sought with a large enough effect; inconclusive = small, poorly fitted or top-dose-only effect, or another doubt; inactive = no such curve, though single readings can be large; an effect the other way counts as inactive or inconclusive.

COCCNc1nc(NCCNC(C)=O)c2sc(-c3ccccc3)cc2n1	none
CC(=O)N1CCc2cc(S(=O)(=O)NCCCN3CCN(Cc4ccccc4)CC3)ccc21	D3 antag inconclusive
CCOC(=O)CS(=O)(=O)c1nc(-c2ccc(F)cc2)cc(C(F)(F)F)n1	D3 antag -64, Nrf2 ARE act inconclusive
CC(C)=CCC[C@@](C)(O)[C@H]1CC=C(C)CC1	none (no result: D3 antag, Glioma ERSR ind, Nrf2 ARE act)
COC(=O)c1c(C(=O)OC)c2c(-c3ccccc3)cc3cccc1n32	DRD3 agonist 34
C=CCSc1ncc(-c2ccccc2)cn1	none
COc1ccc(-c2[nH][nH]c(=O)c2NC(=O)c2ccccc2Br)cc1	D3 antag -53.4
COC(Cn1c2c(c3cc(C)ccc31)CCCC2NCc1ccccc1)OC (centres undefined)	D3 antag -76
CCOC(=O)C(=O)Nc1ccccc1C(=O)NC(C)C	DRD3 agonist 38
COc1ccccc1/C=C/CN1CCN(Cc2ccc(C)o2)C(CCO)C1 (centres undefined)	D3 antag -77
CCOc1ccc2nc(NC(=O)CS(=O)(=O)c3ccccc3)sc2c1	DRD3 agonist 32
CCN(CC)C(=O)CSc1nsc(SCC(=O)N(CC)CC)c1C#N	D3 antag -55.0
CCCSC1=N/C(=C\C=C\c2ccco2)C(=O)S1	Nrf2 ARE act 10µM
COc1cc(/C=C/C(=O)c2cccs2)cc(OC)c1OC	none (no result: DRD3 agonist, D3 antag, Nrf2 ARE act)
CCC1CN(CC(=O)NC(C)c2cn(C)nc2C)Cc2cc(OC)ccc2O1 (centres undefined)	none (no result: DRD3 agonist, D3 antag, Nrf2 ARE act)
COCCCNc1ncnc2sc(C(=O)N3CCOCC3)c(C)c12	none (no result: DRD3 agonist, D3 antag, Nrf2 ARE act)
CCCCCCCCCCCCCCCCCCOCC(COP(=O)([O-])OCC[N+](C)(C)C)OC (centres undefined)	none (no result: D3 antag, Glioma ERSR ind, Nrf2 ARE act)
CC(=O)N/C(=C/c1ccccc1)c1ccncc1	none (no result: DRD3 agonist, D3 antag, Nrf2 ARE act)
CC(C)c1ccccc1OCCCN1CCCC1	D3 antag -87
CSc1ccc(C2C(C#N)=C(N)Oc3c2ccc(=O)c2c(C)oc(C)c32)cc1 (centres undefined)	D3 antag -51, Nrf2 ARE act inconclusive
O=C(CCl)N(c1ccccc1)C1CCCCC1	D3 antag -65
Cc1cccc(C)c1NC(=O)CN1CCN(CCCC(c2ccc(F)cc2)c2ccc(F)cc2)CC1	D3 antag -79
O=C(NCc1cccnc1)/C(=C/c1ccc(-c2cccc(Cl)c2)o1)S(=O)(=O)c1ccccc1	Nrf2 ARE act inconclusive
Cc1cccc(CNC(=O)c2cnn(-c3ncc(C)c(-c4cccs4)n3)c2C2CC2)n1	none (no result: DRD3 agonist, D3 antag, Nrf2 ARE act)
O=[N+]([O-])c1cc(Br)cc(C=Nc2ccc3c(c2)OCO3)c1O	D3 antag -78
CCc1nn(C(C)C(=O)NCCN2CCN(c3cccc(C)c3C)CC2)c(=O)c2cc3occc3n12 (centres undefined)	D3 antag -59
CCOC(=O)c1c(C)[nH]c(C)c1S(=O)(=O)N1CCN(c2ccccc2OC)CC1	none (no result: D3 antag)
Cc1nc(C)n(CC(=O)NCC2Cc3cc(-c4cccc(OC(F)(F)F)c4)ccc3O2)n1 (centres undefined)	none (no result: DRD3 agonist, D3 antag, Nrf2 ARE act)
CC(C)(C)n1ncc2c(=O)n(Cc3ccc(Cl)cc3F)cnc21	none (no result: DRD3 agonist, D3 antag, Nrf2 ARE act)
CCOC(=O)c1c(NC(C)=O)sc2c1CCC(C=NCCCN(CC)CC)=C2Sc1ccccc1	D3 antag -66, Glioma ERSR ind inconclusive
CCCCNC(=S)Nc1ccc2nc(N3CCN(CC)CC3)cc(C)c2c1	none
COCCN(CCOC)c1nc(-c2ccc([N+](=O)[O-])cc2)nc2ccccc12	none
CCCn1c(O)c(N=NC(=O)CNC(=O)/C=C/c2ccc(OC)cc2)c2ccccc21	D3 antag -50
Cc1cccc(C)c1OCC(O)CN1CCN(c2ccccc2)CC1 (centres undefined)	DRD3 agonist 63.4
Cn1c(CN2CCCC2)nc2cc(NC(=O)COc3ccc(Cl)cc3)ccc21	D3 antag -69
COc1ccc(-c2ccc(C(=O)N3CCc4c(cnc(C)c4CNS(=O)(=O)N(C)C)C3)o2)cc1	none (no result: DRD3 agonist, D3 antag, Nrf2 ARE act)
c1csc(-c2nc(CN3CCSCC3)cs2)c1	D3 antag -58
OC(CSc1ccc(F)cc1)CN1CCN(c2ccccc2)CC1 (centres undefined)	D3 antag -72
CCCCCCCCCOC(=O)C(CC(=O)O)N1CCOCC1 (centres undefined)	D3 antag -52.1
OCC(O)CN1CCN(c2ccccc2)CC1 (centres undefined)	none
Cc1ccc(NC(=O)CSc2nnc(-c3ccco3)c(-c3ccco3)n2)cc1	D3 antag -60, Nrf2 ARE act inconclusive
O=C(/C=C/c1ccccc1)c1ccc2ccccc2c1	D3 antag -51
CCC(c1nc2ccccc2[nH]1)n1c(-c2cccnc2)nc2ccccc21 (centres undefined)	none (no result: Glioma ERSR ind, Nrf2 ARE act)
O=C(CCN1CCN(C/C=C/c2ccccc2)CC1)Nc1ccccc1	D3 antag -57.8
CSc1nnc(-c2ccco2)c(-c2ccco2)n1	D3 antag inconclusive, Nrf2 ARE act 7.9µM
O=C(C[n+]1ccccc1Br)c1ccc(-c2ccccc2)cc1	none (no result: DRD3 agonist, D3 antag, Nrf2 ARE act)
CCCCCCSc1cccc(-c2nc3cc(C)ccn3c2NCc2ccccc2)c1	DRD3 agonist 33!
Cc1cc(C)n2nc(SCC#N)nc2n1	none
COCC(C)NC(=O)c1ccc(CN2CCc3ccccc3C2)cc1 (centres undefined)	D3 antag -68
CCc1ccc(N2CCN(CCNC(=O)Nc3ccccc3)CC2)cc1	D3 antag -72
CN(C)S(=O)(=O)c1ccc(C(=O)NC2CC(=O)N(c3ccc4c(c3)OCCO4)C2)cc1 (centres undefined)	none (no result: D3 antag)
CNc1cncc(-c2cccc(O)c2)n1	none
COc1ccccc1N1CCN(CC(O)COCc2cccs2)CC1 (centres undefined)	D3 antag -62
CCOc1cccc2c1OC(c1cc(OC)c(OC)c(OC)c1)N1N=C(c3ccc(C)o3)CC21 (centres undefined)	Glioma ERSR ind inconclusive, Nrf2 ARE act 13µM
Cc1nc(N2CCN(c3ccccc3O)CC2)c2c(-c3ccccc3)csc2n1	DRD3 agonist 32
COc1ccc(OC)c(-n2c(=S)[nH]c3c(sc(=S)n3-c3ccccc3C)c2=O)c1	none

Bioassay records from PubChem.
